Reference: the supplement of paper PMC6555819

Assays:
Experiment in all cases: PBM binding z-score (relative to random genomic background probes); higher = stronger binding; sequences stand for … in GC…GCGATTGACAGCGTAGAATGAAGG
[1] = test system: FXR:RXRa (NR concentration 270 nM, RXRa partner concentration 90 nM)
Method in brief: (§1)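 Random background probes are the reference for binding z-scores. These scores derive from regression-normalized fluorescence on custom Agilent 4×180K protein-binding microarrays incubated 1 h with ligand-free nuclear receptor dimers. Binding was detected with antibodies against each partner (one per run).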

[2] = test system: LXRa:RXRa (NR concentration 270 nM, RXRa partner concentration 90 nM)
Method in brief: as §1

[3] = test system: LXRa homodimer (NR concentration 270 nM)
Method in brief: as §1

[4] = test system: LXRb:RXRa (NR concentration 270 nM, RXRa partner concentration 90 nM)
Method in brief: as §1

[5] = test system: LXRb homodimer (NR concentration 270 nM)
Method in brief: as §1

[6] = test system: PPARa:RXRa (NR concentration 270 nM, RXRa partner concentration 90 nM)
Method in brief: as §1

[7] = test system: PPARg:RXRa (NR concentration 180 nM, RXRa partner concentration 90 nM)
Method in brief: as §1

[8] = test system: PPARg:RXRa 270nM:90nM, anti-RXR (NR concentration 270 nM, RXRa partner concentration 90 nM)
Method in brief: as §1

[9] = test system: PPARg:RXRa 30nM:10nM, anti-RXR (NR concentration 30 nM, RXRa partner concentration 10 nM)
Method in brief: as §1

[10] = test system: PPARg:RXRa 90nM:30nM, anti-RXR (NR concentration 90 nM, RXRa partner concentration 30 nM)
Method in brief: as §1

[11] = test system: PPARg:RXRa DBDmut IVT, anti-RXR (DBD mutation: RXRa K156A/R161A, NR concentration 270 nM, RXRa partner concentration 90 nM)
Method in brief: as §1

[12] = test system: PPARg:RXRa IVT, anti-PPARg (NR concentration 270 nM, RXRa partner concentration 90 nM)
Method in brief: as §1

[13] = test system: PPARg DBDmut:RXRa IVT, anti-PPARg (DBD mutation: PPARg1 K132A/R137A, NR concentration 270 nM, RXRa partner concentration 90 nM)
Method in brief: as §1

[14] = test system: PPARg DBDmut IVT, anti-PPARg (DBD mutation: PPARg1 K132A/R137A, NR concentration 270 nM)
Method in brief: as §1

[15] = test system: PPARg homodimer (NR concentration 180 nM)
Method in brief: as §1

[16] = test system: PXR:RXRa (NR concentration 270 nM, RXRa partner concentration 90 nM)
Method in brief: as §1

[17] = test system: PXR homodimer (NR concentration 270 nM)
Method in brief: as §1

[18] = test system: RARa:RXR (NR concentration 270 nM, RXRa partner concentration 90 nM)
Method in brief: as §1

[19] = test system: RARa homodimer (NR concentration 270 nM)
Method in brief: as §1

[20] = test system: RARb:RXRa (NR concentration 270 nM, RXRa partner concentration 90 nM)
Method in brief: as §1

Sequence	PBM binding z-score [1]	PBM binding z-score [2]	PBM binding z-score [3]	PBM binding z-score [4]	PBM binding z-score [5]	PBM binding z-score [6]	PBM binding z-score [7]	PBM binding z-score [8]	PBM binding z-score [9]	PBM binding z-score [10]	PBM binding z-score [11]	PBM binding z-score [12]	PBM binding z-score [13]	PBM binding z-score [14]	PBM binding z-score [15]	PBM binding z-score [16]	PBM binding z-score [17]	PBM binding z-score [18]	PBM binding z-score [19]	PBM binding z-score [20]
AGTCAAAGTTCCCTAGGTAACGTAAGATTCAGCT	-0.33	-0.385	-0.0977	-0.4	-0.222	-0.259	0.281	0.455	0.0394	-0.0115	-0.23	0.612	-0.729	0.358	-0.325	0.00195	-0.697	-0.125	-0.463	0.687
CGTTCAAGGTCAAGGTCAGTGAAAGAGACTCGAA	8.13	5.69	1.57	5.06	1.66	6.33	6.87	6.8	3.49	5.56	4.65	5.44	0.946	1.3	3.58	5.02	1.3	5.02	1.49	5.9
TCCATTAGTTGATTAGGGCAACCGAAACAGCGGA	0.464	0.43	0.384	0.197	0.366	0.857	0.199	2.15	3.94	2.76	2.08	1.28	0.323	0.941	0.749	0.562	0.0879	0.689	0.398	1
GCTCGGAGGACAAGGACAGAGCTTTGTCCGTAGA	-0.454	-0.825	-0.708	-0.936	-1.44	-0.604	-0.644	-0.934	-1.21	-1.04	-0.897	-0.505	-1.52	-0.297	-0.588	-0.527	-0.912	-0.421	-1.45	0.929
CCTGCTAGGTCATGGTCCGCTAATCTACAGTATG	3.61	2.3	0.0178	1.67	-0.223	3.46	2.34	2.78	0.499	1.74	4.12	3.6	-0.11	-0.235	0.575	1.29	-0.433	2.09	-0.439	3.88
CCTACTAGGCCACGAAAGGTCATTGATTCAGTGA	4.02	5.66	5.5	4.32	0.558	4.84	5.77	5.3	2.35	4.43	6.91	6.28	0.693	0.0553	3.43	5.44	1.96	5.45	2.79	4.06
GCTAGCCGGCCATTTGGGTCACTCAATGACGGGC	0.14	-0.0989	-0.475	-0.0153	-0.65	1.12	0.338	0.0131	-0.633	-0.159	0.149	1.18	-0.74	-1.42	-0.135	0.15	-0.217	0.452	-1.3	1.19
